Screening results (PubChem)
T cruzi growth-1 – inhibitors of T. cruzi proliferation | T. cruzi beta-gal in NIH3T3, GalScreen luminescence, 90 h | inhibition, % at 8.34 µM | actives 5.9% (n = 77,000) | AID 624255;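 active means mean inhibition above about 93%, with at least 55% of replicates each passing it, limit read from the data, passing the limit was not always enough; inconclusive means only one of those two conditions holds; inactive means neither condition holds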
Pf Dd2 inh – P. falciparum Dd2 growth inhibition. SYBR Green, 72 h; active compounds read low. activity change, % at 10 µM. actives 2.3% (n = 94,000). AID 1159554; in the data active means activity change below about -80%; inconclusive means no clear call, values can overlap the other calls
C diff growth – C. difficile growth inhibition | Clostridium difficile clinical isolate growth, OD600, 24 h; active compounds read low | actives 0.25% (n = 86,000) | growth activity, negative = inhibition, % at 16 µg/mL (by protocol) | AID 1259249;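 active means mean growth activity at or below -80% and every replicate also at or below -80%; inconclusive means mean at or below -80% but some replicate above -80%; inactive means mean growth activity above -80%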;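 further: 0% = DMSO wells and -100% = levofloxacin 16 µg/mL wells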
T cruzi growth-2 – blocks T. cruzi growth in NIH3T3 host cells; actives 72% (n = 5,600); shares compounds with T cruzi growth-1; AID 651739; inhibition, % at 8.35 µM; T. cruzi beta-gal in NIH3T3, GalScreen luminescence, 90 h;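 active means mean replicate inhibition above about 95% and at least 55% of replicates individually reaching it, limit read from the data; inconclusive means only one of the two criteria is met; inactive means neither criterion is met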
T cruzi growth-3 – Trypanosoma cruzi proliferation inhibition. shares compounds with T cruzi growth-1. T. cruzi beta-gal in NIH3T3, GalScreen luminescence, 90 h. inhibition, % at 2.09 µM. actives 21% (n = 5,600);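 active means mean inhibition above about 95%, with at least 55% of replicates also reaching it, limit read from the data; inconclusive means meets just one of the two conditions; inactive means meets neither condition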;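 further: plate controls were neutral control median for no effect and positive control median for full effect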
3T3 cytotox – kills mouse NIH/3T3 fibroblasts; cytotoxicity (signal decrease), % at 8.35 µM; actives 14% (n = 5,600); NIH/3T3 viability, CellTiter-Glo ATP luminescence, 90 h; shares compounds with T cruzi growth-1;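 active means mean signal decrease across replicates above about 35% based on untreated-well scatter, with enough replicates individually passing, limit read from the data; inconclusive means no rule stated though some were filed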;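 further: 0% = median of neutral control wells and 100% = median of positive control wells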
NIH3T3 tox 2 – NIH/3T3 (mouse) viability loss; shares compounds with T cruzi growth-1; actives 56% (n = 5,600); inhibition, % at 24.9 µM; AID 651744; NIH/3T3 viability, CellTiter-Glo ATP luminescence, 90 h;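 active means mean loss of cell viability signal at or above a set limit, and enough replicates individually reaching it; inconclusive means meets only the mean limit or only the replicate share; inactive means meets neither condition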;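 further: 0% = median of neutral control wells and 100% = median of positive control wells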
* marks the source's active call; other numbers are inactive results; ? = inconclusive; . = no result given. Compounds with a hit are over-represented: about 6.7% of the library has one in this group of screens.

SMILES	T cruzi growth-1	Pf Dd2 inh	C diff growth	T cruzi growth-2	T cruzi growth-3	3T3 cytotox	NIH3T3 tox 2
O=C(C[C@H]1CC[C@H]2[C@@H](COC[C@H](O)CN2Cc2ccccc2)O1)N[C@@H]1CCN(Cc2ccccc2)C1	98.5*	-49.6	1.2	99.0*	47.3	1.6	9.3
C[C@@H]1CCCCO[C@@H](CN(C)C(=O)Nc2cccc3ccccc23)[C@H](C)CN([C@H](C)CO)C(=O)c2cc(NS(=O)(=O)c3ccccc3)ccc2O1	.	-41.3	.	.	.	.	.
COC(=O)C[C@@H]1CC[C@H]2[C@@H](COc3ccc(NS(=O)(=O)c4ccc(F)cc4)cc3C(=O)N2C)O1	24.5	-6.7	-5.5	.	.	.	.
CN(Cc1ccccc1)CC(O)CC(O)c1ccccc1 (stereo not drawn)	.	.	-6.5	.	.	.	.
C[C@@H]1CN([C@H](C)CO)S(=O)(=O)c2ccc(C#CC(C)(C)O)cc2O[C@H]1CN(C)Cc1ccncc1	?	-12.8	-1.6	87.2	84.0	44.2*	71.5*
Cc1noc(C)c1S(=O)(=O)N(C)C[C@H]1Oc2c(NC(=O)c3cnccn3)cccc2C(=O)N([C@@H](C)CO)C[C@H]1C	-58.0	-11.9	.	.	.	.	.
C[C@@H]1CN([C@H](C)CO)C(=O)c2cc(NC(=O)C3CCCCC3)ccc2O[C@@H](C)CCCCO[C@@H]1CN(C)C(=O)C1CCCCC1	31.5	-64.6	-0.1	.	.	.	.
CCCNC(=O)N1C[C@@H](O)COC[C@H]2O[C@@H](CC(=O)N3CCOCC3)CC[C@@H]21	59.5	2.2	.	.	.	.	.
C[C@H](CO)N1C[C@H](C)[C@@H](CN(C)Cc2ccc(C(=O)Nc3ccccc3N)cc2)Oc2ccc(N(C)C)cc2CC1=O	121.8*	-48.6	-2.3	102.1*	91.9	37.5*	75.5*
CO[C@@H](CN(C)C(=O)c1ccc2c(c1)OCO2)[C@@H](C)CN([C@H](C)CO)S(=O)(=O)c1ccc(Cl)cc1	51.0	-6.6	.	.	.	.	.
CCCN(C)C[C@H]1Oc2ncc(-c3cccnc3)cc2C(=O)N([C@H](C)CO)C[C@H]1C	38.4	0.9	1.9	.	.	.	.
C[C@@H]1CN([C@@H](C)CO)S(=O)(=O)c2ccc(C#CC3CC3)cc2O[C@@H]1CN(C)C(=O)c1cccc(F)c1	.	-49.9	7.7	.	.	.	.
N#C[C@@H]1[C@@H](c2ccc(-c3ccc(F)cc3)cc2)[C@@H](CO)N1C(=O)Cc1ccccc1	38.8	-33.9	-23.4	.	.	.	.
CCCNC(=O)N1CC2(CCN(Cc3cccc(OC)c3)CC2)c2c(n(C)c3cc(OC)ccc23)[C@H]1CO	.	-72.4	0.5	.	.	.	.
C/C=C/c1ccc([C@H]2[C@H]3CN(S(=O)(=O)c4ccccc4)CC(=O)N3[C@H]2CO)cc1	.	33.3	-0.3	.	.	.	.
COc1ccc(NC(=O)N(C)C[C@@H]2OCCCC[C@@H](C)Oc3ccc(NC(=O)CCCN(C)C)cc3C(=O)N([C@@H](C)CO)C[C@H]2C)cc1	-30.8	16.5	-4.0	.	.	.	.
COCC(=O)Nc1ccc2c(c1)C(=O)N(C)C[C@@H](OC)[C@H](C)CN(Cc1ccncc1)[C@@H](C)CO2	14.3	40.3	.	.	.	.	.
O=C(NCCN1CCCCC1)[C@H]1N[C@H]2c3ccc(-c4cccnc4)c(=O)n3C[C@H]2[C@@H]1CO	18.5	.	.	.	.	.	.
C[C@@H]1CCCCO[C@H](CN(C)C(=O)Nc2ccccc2)[C@H](C)CN([C@@H](C)CO)C(=O)c2cc(NC(=O)Nc3cccc4ccccc34)ccc2O1	79.7	-42.3	.	.	.	.	.
C[C@H](O)C#Cc1ccc2c(c1)O[C@H](CN(C)CC1CCCCC1)[C@H](C)CN([C@H](C)CO)S2(=O)=O	.	-47.0	-2.6	.	.	.	.
COc1ccc(-c2cnc3c(c2)C(=O)N([C@H](C)CO)C[C@H](C)[C@@H](CN(C)C(=O)Cc2cccnc2)O3)cc1	.	-10.9	0.2	.	.	.	.
C[C@@H]1CN([C@H](C)CO)C(=O)c2cccc(NC(=O)Nc3ccc(C(F)(F)F)cc3)c2O[C@H]1CN(C)Cc1ccc(Cl)c(Cl)c1	?	-16.4	26.9	98.9*	108.1*	22.3	104.8*
COc1ccccc1C#Cc1ccc([C@H]2[C@@H](CO)N3CCCCN(C(=O)C4CC4)C[C@H]23)cc1	107.8*	-25.1	-11.6	105.5*	103.1*	21.9	104.6*
COc1ccccc1C#Cc1ccc2c(c1)O[C@H](CN(C)Cc1cncnc1)[C@@H](C)CN([C@H](C)CO)S2(=O)=O	92.0	-45.0	1.0	.	.	.	.
CC(C)CC#Cc1ccc2c(c1)O[C@@H](CN(C)C(=O)c1ccccc1)[C@H](C)CN([C@H](C)CO)S2(=O)=O	.	-75.2	21.8	.	.	.	.
SMILES	T cruzi growth-1	Pf Dd2 inh	C diff growth	T cruzi growth-2	T cruzi growth-3	3T3 cytotox	NIH3T3 tox 2
COc1ccccc1C#Cc1ccc2c(c1)O[C@@H](CN(C)Cc1ccncc1)[C@@H](C)CN([C@H](C)CO)S2(=O)=O	98.0*	-78.3	3.8	101.8*	104.0*	-7.6	-16.0
C[C@@H]1CN([C@@H](C)CO)S(=O)(=O)c2ccc(/C=C/c3ccccc3)cc2O[C@@H]1CN(C)Cc1cccnc1	88.3*	-37.4	-5.5	91.5	86.6	69.6*	94.5*
COc1ccc(NC(=O)N(C)C[C@@H]2OCCCC[C@@H](C)Oc3ccc(NC(=O)Nc4ccc5c(c4)OCO5)cc3C(=O)N([C@H](C)CO)C[C@@H]2C)cc1	29.0	24.5	1.8	.	.	.	.
COc1ccccc1-c1cccc(-c2nc(C(=O)Nc3nccs3)cc3c2[C@@H](CCO)N(C(C)=O)C3)c1	.	-68.9	5.3	.	.	.	.
C[C@H](NC(=O)C[C@@H]1CC[C@H](NC(=O)Nc2ccc3c(c2)OCO3)[C@@H](CO)O1)c1ccccc1	20.4	-0.8	.	.	.	.	.
COc1ccc(CN(C)C[C@H]2OCCCC[C@@H](C)Oc3ccc(NC(=O)Nc4cccc5ccccc45)cc3C(=O)N([C@@H](C)CO)C[C@@H]2C)cc1	?	-89.5*	-43.0	96.8*	101.2*	41.1*	103.0*
C[C@H]1CN([C@@H](C)CO)S(=O)(=O)c2ccc(/C=C/c3ccccc3)cc2O[C@H]1CN(C)Cc1ccccc1	110.0*	-18.1	8.2	97.0*	113.2*	-3.8	103.1*
COc1ccc(S(=O)(=O)N(C)C[C@@H]2Oc3ccc(NC(=O)CCN4CCOCC4)cc3CC(=O)N([C@@H](C)CO)C[C@H]2C)cc1	13.6	-9.3	7.3	.	.	.	.
C[C@@H]1CN([C@@H](C)CO)C(=O)c2cc(N(C)C)ccc2O[C@@H](C)CCCCO[C@@H]1CN(C)S(C)(=O)=O	42.3	.	2.1	.	.	.	.
O=C(c1cnccn1)N1CC(=O)N2[C@H](CO)[C@H](c3ccc(-c4cccc(F)c4)cc3)[C@H]2C1	.	-53.4	25.6	.	.	.	.
Cc1noc(C)c1NC(=O)Nc1ccc2c(c1)C(=O)N([C@H](C)CO)C[C@H](C)[C@@H](CN(C)Cc1ccc(Cl)c(Cl)c1)OCCCC[C@@H](C)O2	-31.2	-32.4	5.4	.	.	.	.
CC(C)CC#Cc1ccc2c(c1)O[C@H](CN(C)C(=O)C1CCCCC1)[C@H](C)CN([C@H](C)CO)S2(=O)=O	110.7*	-66.3	-6.1	98.6*	106.4*	63.4*	104.3*
O=C(C[C@H]1C=C[C@H](NS(=O)(=O)c2ccc(F)cc2)[C@H](CO)O1)N1CCC(Cc2ccccc2)CC1	?	1.0	-0.3	106.9*	-15.1	-18.1	15.7
